The campaign covered roughly 310,000 compounds. About 14,000 (4.5%) showed an effect of 50% or more. Effects have a minus sign here. The list comes from a sample in which strong results are over-represented; it also holds similar structures and randomly drawn compounds.
Target: human ether-à-go-go-related gene (hERG) potassium channel (human, UniProt Q12809)
Experiment: primary screen, population patch clamp on CHO cells stably expressing hERG; higher = less effect of the substance
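Also: peak tail current of the secondary pulse compared with the same well before compound.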

Sequence of human ether-à-go-go-related gene (hERG) potassium channel (Q12809 whole entry, looked up): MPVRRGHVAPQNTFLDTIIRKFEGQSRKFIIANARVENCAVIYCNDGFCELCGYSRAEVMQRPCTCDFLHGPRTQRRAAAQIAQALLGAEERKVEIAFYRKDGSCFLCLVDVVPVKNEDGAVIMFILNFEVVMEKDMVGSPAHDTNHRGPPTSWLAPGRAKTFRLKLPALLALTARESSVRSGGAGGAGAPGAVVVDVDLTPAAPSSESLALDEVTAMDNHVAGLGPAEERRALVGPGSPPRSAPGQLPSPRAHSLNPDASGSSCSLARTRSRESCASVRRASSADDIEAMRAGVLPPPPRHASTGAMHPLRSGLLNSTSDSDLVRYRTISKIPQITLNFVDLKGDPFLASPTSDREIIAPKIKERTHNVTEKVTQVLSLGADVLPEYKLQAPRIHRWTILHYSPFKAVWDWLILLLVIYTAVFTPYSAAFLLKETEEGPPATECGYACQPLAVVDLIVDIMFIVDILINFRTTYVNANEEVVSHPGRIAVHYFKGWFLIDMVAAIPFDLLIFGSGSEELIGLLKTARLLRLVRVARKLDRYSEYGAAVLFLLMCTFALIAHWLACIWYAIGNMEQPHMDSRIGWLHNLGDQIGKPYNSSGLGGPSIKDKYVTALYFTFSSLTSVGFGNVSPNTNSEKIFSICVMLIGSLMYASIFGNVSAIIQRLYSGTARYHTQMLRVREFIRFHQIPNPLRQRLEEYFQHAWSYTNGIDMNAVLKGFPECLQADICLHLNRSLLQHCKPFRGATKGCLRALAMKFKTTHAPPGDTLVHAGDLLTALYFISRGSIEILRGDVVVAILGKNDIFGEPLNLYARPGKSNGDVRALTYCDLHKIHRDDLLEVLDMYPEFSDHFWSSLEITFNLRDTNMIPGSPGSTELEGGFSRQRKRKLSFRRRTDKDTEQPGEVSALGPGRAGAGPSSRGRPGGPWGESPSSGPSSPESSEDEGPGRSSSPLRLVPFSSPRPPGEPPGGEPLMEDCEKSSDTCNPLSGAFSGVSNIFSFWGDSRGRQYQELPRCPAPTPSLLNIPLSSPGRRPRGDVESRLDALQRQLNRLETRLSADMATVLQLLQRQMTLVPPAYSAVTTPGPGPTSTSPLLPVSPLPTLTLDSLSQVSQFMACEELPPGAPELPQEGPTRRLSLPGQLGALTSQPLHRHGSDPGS

Row | Compound | hERG current change (%, negative = inhibition) at 10uM
1 | COc1ccc(C=O)cc1OS(=O)(=O)c1ccccc1[N+](=O)[O-] | -3.35%
2 | CCCCCCOc1ccc(N2C(=O)CC(N3CCN(CCN=CC4C(=O)CC(C)(C)CC4=O)CC3)C2=O)cc1 (stereo not shown) | -32.5%
3 | Cc1ccc(C(=O)c2c3ccccc3[n+]([O-])n2CCC(=O)O)cc1 | 14.4%
4 | O=[N+]([O-])c1ccc(C2(O)CN(c3ccccc3)C3=[N+]2CCS3)cc1.[Br-] (stereo not shown) | -60.8%
5 | Cc1ccc(-c2[nH]ncc2CNCCc2cnn(-c3ccccc3)c2)cc1C | -66.4%
6 | Cc1c(OC(C(=O)O)c2ccccc2)ccc2c1oc(=O)c1ccccc12 (stereo not shown) | 17.3%
7 | O=C(NC1CCN(C(=S)NCc2ccco2)CC1)c1cccc(F)c1 | -47.1%
8 | CCOC(=O)c1csc(NC(=O)CN2CCN(C)CC2)n1 | 19%
9 | CC(C)(C)NCCCOc1ccc(Cl)cc1C(C)(C)C.O=C(O)C(=O)O | 1.96%
10 | O=C(CCCCCNC(=O)N1CCn2c1nc1ccccc12)NCc1ccccc1Cl | -16.6%
11 | COc1cc(NC(=O)c2cnc(N)s2)cc(C(=O)Nc2cccc(C(F)(F)F)c2)c1 | -26%
12 | CCOc1ccc(N=C2Sc3nc4ccc(C)cc4cc3CN2CCOC)cc1 | 41.4%
13 | Cn1c(-c2ccccc2)cnc1NCc1ccccc1 | -21.3%
14 | COc1cc(/C=N/NC(=O)C2CCN(CC(O)COCc3ccccc3)CC2)ccc1O (stereo not shown) | -78.1%
15 | Cc1ccc(CNC(=O)C2CC(=O)OC23CCCC3)c(C)c1 (stereo not shown) | -0.109%
16 | COc1ccc(CNc2ncc(-c3cccc([N+](=O)[O-])c3)n2C)c(OC)c1OC.O=C(O)C(=O)O | -47.5%
17 | CC(=O)Nc1cc(C(=O)N2CCc3ccccc3C2)ccc1Sc1ccc(F)cc1 | -55.4%
18 | CC(NC(=O)NC1CCCCC1)C(c1cccs1)N1CCN(c2ccccc2)CC1 (stereo not shown) | -48.6%
19 | CC(NC(=O)Nc1nnc(C(F)(F)F)s1)(C(F)(F)F)C(F)(F)F | -7.61%
20 | O=S(=O)(NCC(c1cccnc1)N1CCOCC1)c1ccccc1 (stereo not shown) | 4.6%
21 | COCCNc1c2c(nc3c(-c4ccccc4)c(C)nn13)CCCC2 | -1.34%
22 | O=C(N/C(=C/c1ccc(Cl)cc1)c1nc2ccccc2[nH]1)c1ccco1 | 9.34%

Row | Compound | hERG current change (%, negative = inhibition) at 10uM
23 | O=C(NCCOc1ccc2ccccc2c1)c1cncc(Br)c1 | 3.79%
24 | CCOc1ccc(N(CC(=O)NCC2CCCO2)S(=O)(=O)c2ccc(C)cc2)cc1 (stereo not shown) | -10.3%
25 | CCCCSCCCNC(=S)Nc1ccccc1C | 5.08%
26 | CCOC(=O)c1cnc2ccc(OCC)cc2c1N1CCN(c2ccccc2OC)CC1 | -5.78%
27 | COc1ccc(C2=NS(=O)(=O)N(C)C(C(=O)NCc3ccccn3)=C2)cc1 | -33.9%
28 | CC(Sc1nc(-c2ccccc2)cc(C(F)(F)F)n1)C(=O)N1CCCCC1 (stereo not shown) | -17.9%
29 | COc1ccc(CN(CCC(c2ccc(F)cc2)C2CCOC(C)(C)C2)C(=O)c2ccco2)cc1 (stereo not shown) | -52.1%
30 | N#CC1=C(N)Oc2cc(O)ccc2C1c1cccnc1 (stereo not shown) | 27.4%
31 | CCn1nnnc1SCC(=O)Nc1cccc(NC(C)=O)c1 | -1.06%
32 | CCc1ccccc1NC(=O)CCC(=O)N1CCSc2ccccc21 | -14.7%
33 | CCOc1ccc(C(=O)Nc2ccc(C(F)(F)F)n(C)c2=O)cc1 | 14.5%
34 | CCOc1ccc(-c2cc(C)[n+](CCN(CC)CC)c(-c3ccc(OCC)cc3)c2)cc1.[O-][Cl+3]([O-])([O-])[O-] | -79.3%
35 | Cc1cccc(NCc2nc3ccccc3n2Cc2ccccc2)c1 | -13.1%
36 | CCN(CC(=O)Nc1c(F)cccc1F)C(=O)COc1ccc2c(c1)CCC2 | -2.81%
37 | COc1ccc(CC(=O)NCC2CCCN(Cc3cc(OC)cc(OC)c3)C2)cc1 (stereo not shown) | -21%
38 | Cc1ccc(-n2c(SCC(N)=O)nnc2-c2ccc(S(=O)(=O)N3CCCCC3)cc2)c(C)c1 | -52.7%
39 | Nc1nc(-c2ccco2)nn1C(=O)CCc1ccccc1 | -0.902%
40 | COc1ccc(OC)c(CN2CCN(Cc3cccc4ccccc34)CC2)c1.O=C(O)C(=O)O | -65.2%
41 | COC(=O)C1=C(C(=O)OC)C(c2cc([N+](=O)[O-])ccc2O)c2sc(=O)[nH]c2S1 (stereo not shown) | 1.28%
42 | O=C(NCc1ccco1)C1CCN(S(=O)(=O)c2ccc(-n3cnnn3)cc2)CC1 | -70.5%
43 | O=c1[nH]nnc2c1sc1nc(N3CCOCC3)c3c(c12)CCCC3 | -12.4%

From paper PMC4336329 (PLoS ONE, 2015)
